Mito fusion yeast: blocks mitochondrial division or promotes mitochondrial fusion. Potency, µM (highest dose often 46.1 µM), for the others: at the highest dose growth rescue (activation), most hits filed as activators. hit rate 0.23% among 320,000. S. cerevisiae fusion-defective mutant growth rescue, CellTiterGlo 48 h; also: potency is read from the fitted curve at half-maximal effect; % of control where 0% means no effect; nearly all actives have a fitted effect of over 45% in size
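S. cerevisiae fusion-defective temperature-sensitive mutants (e.g. fzo1-1, mgm1-5) grown 48 h at 37C in YPEG (ethanol/glycerol non-fermentable) medium with 23 nl compound per well; growth rescue read as CellTiterGlo luminescence.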
LDHA inh: LDHA (human) enzyme inhibition. P00338. purified LDHA, NADH/diaphorase-resazurin fluorescence; active compounds read low. activity change, % (values are at about 110 or 230 µM). hit rate 0.15% among 480,000. AID 1347041; in the data active = activity change below about -30%; inconclusive = mostly about -25% to -30%;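 also: plate controls were DMSO wells for no effect and wells without enzyme for full effect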
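Human LDH5 at 2 nM final in Tris HCl pH 7.4 with 0.06 mM NADH and 0.2 mM pyruvate, reacted 5 minutes at room temperature. Remaining NADH coupled via diaphorase/resazurin; resorufin fluorescence read at 0 and 20 minutes, normalized to enzyme-free and DMSO wells.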
ClpP mod: qHTS Assay for Activators of ClpP; ATP-dependent Clp protease proteolytic subunit (Bacillus subtilis (strain 168)), P80244; purified B. subtilis ClpP, FRET peptide cleavage, 20 min; Potency, µM (highest dose often 57.5 µM), for the others: top-dose activity change, negative = active; hit rate 1.9% among 340,000; AID 651965, 2013; active = well fitted falling curve with a large enough effect; inconclusive = small, poorly fitted or top-dose-only effect; inactive = no such curve, though single readings can be large or run the other way; also: potency is read from the fitted curve at half-maximal effect; the source files actives as falling curves though it sought activators and does not explain the sign; nearly all actives have a fitted effect of over 65% in size
Target sequence (P80244 whole entry, looked up): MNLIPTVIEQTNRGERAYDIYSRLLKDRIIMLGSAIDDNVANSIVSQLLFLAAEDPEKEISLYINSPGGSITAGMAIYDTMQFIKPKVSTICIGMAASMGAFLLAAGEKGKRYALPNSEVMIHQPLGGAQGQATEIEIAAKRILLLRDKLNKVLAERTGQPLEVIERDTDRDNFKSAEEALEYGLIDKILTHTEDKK
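ClpP 10 microg/mL final, pH 8 Tris/KCl buffer with BSA, glycerol, Tween-20; compound pinned in; FRET-FV substrate; RT 20 min; Ex320/Em430; ΔFRET vs ADEP 5.8 microM, DMSO, no enzyme.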
RGS4 inhibitor: human RGS4 inhibition; Transcreener GDP fluorescence polarization, RGS4-accelerated GTP hydrolysis; Potency, µM (highest dose often 114 µM), for the others: at the highest dose activity change, negative = inhibition, usual class: inhibitors; hit rate 0.039% among 390,000; also: potency is read from the fitted curve at half-maximal effect; % is scaled to controls: 0 for no effect and ±100 for the full control effect; nearly all actives have a fitted effect of over 75% in size
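MLSMR compounds (23 nl, pin-transferred) preincubated 10 min at room temperature with a 500nM (2x) first reagent, then RGS4 at 900nM (2x) plus Transcreener GDP mix added; fluorescence polarization (620/688 nm) read before and after 90 min at 30 °C.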
S-ASM inh: blocks human secretory acid sphingomyelinase; hit rate 0.006% among 340,000; placental ASM, HMU-PC fluorogenic substrate, 60 min; P17405; Potency, µM (highest dose often 57.5 µM), without a hit: top-dose activity change, negative = inhibition, usual class: inhibitors; also: potency is read from the fitted curve at half-maximal effect
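Steps: dispense placental human ASM, pin compound, wait 10 min at room temperature, add HMU-PC0 substrate at 9 uM final, incubate 60 min at 37 °C, add stop solution raising pH to 10, read fluorescence.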
IDH1 R132H inh: inhibitors of human mutant IDH1 R132H | O75874 | IDH1-R132H enzyme, NADPH consumption, diaphorase/resazurin fluorescence | Potency, µM (top dose mostly 76.6 µM), for the others: top-dose activity change, negative = inhibition, usual class: inhibitors | hit rate 0.093% among 390,000; also: potency is read from the fitted curve at half-maximal effect; % is scaled to controls: 0 for no effect and ±100 for the full control effect; nearly all actives have a fitted effect of over 65% in size
Target sequence (O75874 whole entry R132H, stated change not applied): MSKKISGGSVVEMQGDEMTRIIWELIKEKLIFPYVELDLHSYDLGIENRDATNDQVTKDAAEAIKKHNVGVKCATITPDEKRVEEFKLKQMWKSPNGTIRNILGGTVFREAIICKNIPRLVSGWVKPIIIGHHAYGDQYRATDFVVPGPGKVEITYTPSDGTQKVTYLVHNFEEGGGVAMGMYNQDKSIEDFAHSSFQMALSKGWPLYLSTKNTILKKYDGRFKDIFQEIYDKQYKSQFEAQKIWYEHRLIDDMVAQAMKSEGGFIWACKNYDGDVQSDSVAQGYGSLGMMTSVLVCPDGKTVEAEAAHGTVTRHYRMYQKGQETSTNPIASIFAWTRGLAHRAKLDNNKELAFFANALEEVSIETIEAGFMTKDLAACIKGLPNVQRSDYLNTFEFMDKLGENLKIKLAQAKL
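IDH1-R132H (0.5 ug/mL dispensed) in pH 7.5 Tris buffer was preincubated 30 min with compound, then given a substrate mix of 0.016 mM NADPH and 2 mM alpha-KG for 80 min at room temperature; remaining NADPH was read by diaphorase/resazurin fluorescence.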
Resorufin autofl: interferes with resorufin fluorescence in IDH1 counter-screen; shares compounds with IDH1 R132H inh; Resorufin detection reagent fluorescence interference, cell-free; inhibition of signal, % at 51.2 µM; 750 tested, under 10 active; AID 623980;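 also: 0% = wells with normal resorufin and full inhibition = wells lacking resorufin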
IDH1 WT: selectivity of mutant IDH1 inhibitors: human wild-type IDH1; hit rate 9% among 750; AID 623995; Potency, µM (top dose mostly 115 µM), inactives show at the top dose activity change, negative = inhibition, hits mostly inhibitors; shares compounds with IDH1 R132H inh; WT IDH1 enzyme, NADPH diaphorase/resazurin fluorescence;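 also: potency is read from the fitted curve at half-maximal effect; 0% = full WT IDH1 enzyme control and full inhibition = no enzyme wells; nearly all actives have a fitted effect of over 55% in size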
Target sequence (O75874 whole entry, looked up): as the sequence (O75874 whole entry R132H, stated change not applied) above, with H132R counted along it
IDH1 R132H conf: mutant IDH1 (human) inhibition, confirmed; shares compounds with IDH1 R132H inh; IDH1 R132H enzyme, NADPH diaphorase/resazurin fluorescence; Potency, µM (doses to about 76.6 µM), without a hit: top-dose activity change, negative = inhibition, actives largely listed as inhibitors; hit rate 83% among 750; also: potency is read from the fitted curve at half-maximal effect; nearly all actives have a fitted effect of over 50% in size
An asterisk follows results filed as active; [ ] = dose if it differs, or a comment. This is one part of a sample in which hits are shown more often than they occur. Unless noted, calls follow the shape of the dose curve; as a rule, active = well fitted curve in the direction sought with a large enough effect; inconclusive = small, poorly fitted or top-dose-only effect, or another doubt; inactive = no such curve, though single readings can be large; an effect the other way counts as inactive or inconclusive.

How did COc1ccc(NS(=O)(=O)c2ccc(NC(=S)NC(=O)/C=C/c3ccccc3)cc2)nn1 do in these assays?
Mito fusion yeast: -7%; LDHA inh: -4; ClpP mod: 1%; RGS4 inhibitor: -19%; S-ASM inh: -7%; IDH1 R132H inh: inconclusive; Resorufin autofl: -7; IDH1 WT: inconclusive; IDH1 R132H conf: 25µM*

How did O=C1c2[nH]nc(-c3ccccc3O)c2C(c2cccc(Br)c2)N1Cc1ccncc1 (stereo not drawn) do in these assays?
LDHA inh: 0; ClpP mod: 1%; RGS4 inhibitor: 25%; IDH1 R132H inh: inconclusive; Resorufin autofl: -3; IDH1 WT: -3%; IDH1 R132H conf: 25µM*

How did O=C(CSc1n[nH]c(=O)n1Cc1ccco1)c1ccc2c(c1)OCCO2 do in these assays?
Mito fusion yeast: 3%; LDHA inh: 0; ClpP mod: -1%; RGS4 inhibitor: 42%; S-ASM inh: 0%; IDH1 R132H inh: -2%

How did FC(F)(F)c1cnc(-c2cnc3c(-c4ccc(Cl)cc4)cnn3c2)c(Cl)c1 do in these assays?
Mito fusion yeast: -3%; LDHA inh: -7; ClpP mod: -2%; RGS4 inhibitor: 9%; S-ASM inh: 2%; IDH1 R132H inh: 7%

What do the screens show for `CCOC(=O)/C(C#N)=C/c1cc(Br)ccc1OCc1c(F)cccc1Cl`?
LDHA inh: -3

What do the screens show for `Cc1ccsc1CN(CC1CCCO1)C(=O)COc1cc(C)c(Cl)c(C)c1` (stereo not drawn)?
LDHA inh: -2

How did C=CCNCc1ccc(-c2cccc(C(F)(F)F)c2)o1 do in these assays?
LDHA inh: -2

How did CSc1ccc(C(=O)O)s1 do in these assays?
LDHA inh: 0

Results for CCOC(=O)c1oc2cc(OC(C)=O)ccc2c(=O)c1-c1ccc(OC)c(OC)c1 ?
Mito fusion yeast: 2%; LDHA inh: -2; ClpP mod: 1%; RGS4 inhibitor: 21%; S-ASM inh: 5%; IDH1 R132H inh: 29µM*; Resorufin autofl: -3; IDH1 WT: 5%; IDH1 R132H conf: 25µM*

Results for CN(CC(=O)Nc1ccc(Cl)c(Cl)c1)Cc1ncc(-c2ccc(F)cc2)o1 ?
LDHA inh: 1

What do the screens show for `COc1ccccc1-c1nnc(-c2ccc(C)cc2)o1`?
LDHA inh: -1; RGS4 inhibitor: -6%; S-ASM inh: 5%; IDH1 R132H inh: 9%

How did O=c1[nH]c(/C=C/c2cccc([N+](=O)[O-])c2)c([N+](=O)[O-])c(=O)[nH]1 do in these assays?
Mito fusion yeast: 1%; LDHA inh: -14; ClpP mod: 1%; RGS4 inhibitor: -52%; S-ASM inh: 0%; IDH1 R132H inh: 45µM*; Resorufin autofl: 4; IDH1 WT: -16%; IDH1 R132H conf: 32µM*

Results for COc1cc2c(-c3ccccc3Cl)nc3c(c(C)nn3-c3ccccc3)c2cc1OC ?
LDHA inh: -2; ClpP mod: 4%; RGS4 inhibitor: -6%; IDH1 R132H inh: inconclusive; Resorufin autofl: -2; IDH1 WT: 0%; IDH1 R132H conf: 5µM*

What do the screens show for `COc1ccc(C2=Nn3c(nnc3-c3ccccc3OC)SC2)cc1OCC1CC1`?
LDHA inh: 2; RGS4 inhibitor: -8%; S-ASM inh: -12%; Resorufin autofl: -2; IDH1 WT: -1%; IDH1 R132H conf: 45µM*

How did Cc1cccc(-n2c(SCC(=O)Nc3ccccc3Cl)nc3n[nH]c(C)c3c2=N)c1 do in these assays?
LDHA inh: 1; ClpP mod: inconclusive; RGS4 inhibitor: -9%; IDH1 R132H inh: inconclusive; Resorufin autofl: -9; IDH1 WT: -2%; IDH1 R132H conf: 25µM*

How did Cc1ccccc1C(C(=O)NC1CCCC1)N(C(=O)Cc1cccs1)c1ccc2c(c1)OCCO2 (stereo not drawn) do in these assays?
Mito fusion yeast: -2%; LDHA inh: -4; ClpP mod: -6%; RGS4 inhibitor: -15%; S-ASM inh: -1%; IDH1 R132H inh: 6.6µM*; Resorufin autofl: 3; IDH1 WT: 0%; IDH1 R132H conf: 4µM*

Results for COc1ccc(C2c3c(-c4ccccc4)n[nH]c3C(=O)N2c2ccc(C(=O)O)cc2)c(OC)c1 (stereo not drawn) ?
LDHA inh: -8; ClpP mod: -1%; RGS4 inhibitor: 5%; IDH1 R132H inh: 40µM*; Resorufin autofl: 6; IDH1 WT: inconclusive; IDH1 R132H conf: 28µM*

What do the screens show for `Cc1ccc(-c2nnc(Nc3ccc(F)cc3)c3ccccc23)cc1S(=O)(=O)NC(C)C`?
LDHA inh: -4; ClpP mod: inconclusive; RGS4 inhibitor: -1%; IDH1 R132H inh: inconclusive; Resorufin autofl: 1; IDH1 WT: 7%; IDH1 R132H conf: inconclusive

What do the screens show for `O=C1c2[nH]nc(-c3ccccc3O)c2C(c2cccc(Cl)c2)N1Cc1cccnc1` (stereo not drawn)?
LDHA inh: -1; ClpP mod: -2%; RGS4 inhibitor: -1%; IDH1 R132H inh: inconclusive; Resorufin autofl: 2; IDH1 WT: 2%; IDH1 R132H conf: 28µM*

How did CCOc1cccc(N(C(=O)Cc2cccs2)C(C(=O)NC2CCCCC2)c2cccn2C)c1 (stereo not drawn) do in these assays?
Mito fusion yeast: -4%; LDHA inh: -5; ClpP mod: 2%; RGS4 inhibitor: 12%; S-ASM inh: -2%; IDH1 R132H inh: inconclusive; Resorufin autofl: -2; IDH1 WT: 7%; IDH1 R132H conf: 16µM*

How did CC(C)c1nc2oc3c(=O)[nH]cnc3c2c2c1COC(C)(C)C2 do in these assays?
Mito fusion yeast: 7%; LDHA inh: -1; ClpP mod: 4%; RGS4 inhibitor: -8%[11.4 µM]; S-ASM inh: 1%; IDH1 R132H inh: 4%
